Reference: PubChem BioAssay AID1851 (National Center for Advancing Translational Sciences (NCATS), 2009)
Hit rate of the full screen: of about 16,000 compounds, about 5,100 (32%) were called active. Inconclusive results (about 25%) are left out. Some of the results follow. A number with no mark means an inactive call. The call rests on the fitted dose curve; in most records, active means well fitted curve in the direction sought with a large enough effect; inconclusive means small, poorly fitted or top-dose-only effect, or effect the other way; inactive means no such curve, though single readings can be large or run the other way.
On the % scale 0 is the no-effect control and ±100 the full control effect.

These molecules were tested against Cytochrome P450 3A4 (Homo sapiens) (UniProt P08684) (assay: Cytochrome panel assay with activity outcomes). Settings: recombinant CYP, pro-luciferin dealkylation, luminescence, p450-cyp3a4; series mostly up to 57.1 µM; activity, negative = inhibition: at the top concentration.
Cytochrome P450 3A4 (Homo sapiens), sequence (P08684 whole entry, looked up): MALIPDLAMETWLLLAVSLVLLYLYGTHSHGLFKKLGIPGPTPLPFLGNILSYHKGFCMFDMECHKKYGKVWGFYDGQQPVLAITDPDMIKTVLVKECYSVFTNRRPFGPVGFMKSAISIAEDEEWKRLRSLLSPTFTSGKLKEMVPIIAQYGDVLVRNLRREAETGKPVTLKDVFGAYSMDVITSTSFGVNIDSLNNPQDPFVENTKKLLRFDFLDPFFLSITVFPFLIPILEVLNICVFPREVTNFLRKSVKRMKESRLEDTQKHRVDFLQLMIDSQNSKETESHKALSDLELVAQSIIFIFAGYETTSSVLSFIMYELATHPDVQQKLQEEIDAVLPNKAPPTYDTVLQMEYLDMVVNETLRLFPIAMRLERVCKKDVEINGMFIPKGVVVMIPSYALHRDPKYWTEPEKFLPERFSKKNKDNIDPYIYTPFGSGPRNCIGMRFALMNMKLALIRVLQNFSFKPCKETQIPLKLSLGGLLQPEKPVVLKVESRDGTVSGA
In the case of `COc1ccc(C(Cl)=C(c2ccc(OC)cc2)c2ccc(OC)cc2)cc1`, the “activity, negative = inhibition” value was -23.8% [at 25.6 µM].
For `O=[N+]([O-])c1ccc(Nc2nc(N/N=C\c3ccc4c(c3)OCO4)nc(N3CCCCC3)n2)cc1`, the AC50 was 1.26 µM (active).
`CCOC(=O)Cn1c(-c2ccccc2)nc2ccccc2c1=O` was tested, and the “activity, negative = inhibition” value was 19.7%.
`OC(c1ccccc1)(c1ccc(F)cc1)C(c1ccccc1)N1CCOCC1` (stereo not given) was tested, and the AC50 was 3.98 µM (active).
In the case of `COCC(=O)N1CCC2(CC1)CCN(c1cccc(-c3ccccc3)c1)CC2`, the “activity, negative = inhibition” value was -2.88%.
`CC(=O)Nc1ccc2c(c1)OCCO2` was tested, and the “activity, negative = inhibition” value was 8.82%.
`COc1ccc(OC)c(NC(=O)c2cc3n(n2)C(C(F)(F)F)CC(c2ccc4c(c2)OCO4)N3)c1` (stereo not given) was tested, and the AC50 was 3.98 µM (active).
For `CC[N+](CC)(CC)CCOc1cccc(OCC[N+](CC)(CC)CC)c1OCC[N+](CC)(CC)CC`, the “activity, negative = inhibition” value was 5.02%.
`COc1ccccc1NC(=O)CN1CCN(CC(=O)Nc2ccc(OCc3ccccc3)cc2)CC1` was tested, and the “activity, negative = inhibition” value was -17.7%.
For `COCCNC(=O)C1CCN(S(=O)(=O)N2CCC3(CC2)OCCO3)CC1`, the “activity, negative = inhibition” value was -8.44%.
`Cn1cccc1C(=O)N1CCC2(CC1)CCN(c1ccccn1)CC2` was tested, and the “activity, negative = inhibition” value was 27.7%.
For `COc1ccc(C(=O)N2CCC3(CCCN(C)C3)CC2)cc1`, the “activity, negative = inhibition” value was -16.3%.
For `CC(=O)c1ccc(OC(=O)C2c3ccccc3Oc3ccccc32)cc1`, the activity, negative = inhibition was 10.9% [at 2.29 µM].
`c1ccc(CNc2ccnc(-c3ccoc3)n2)cc1` was tested, and the AC50 was 10 µM (active).
For `COc1ccc(-c2cc(C3CCN(c4cc(Cl)nc(N)n4)CC3)[nH]n2)cc1`, the AC50 was 28.2 µM (active).
In the case of `O=C(c1ccc(C(F)(F)F)cc1)c1c[nH]c(C(=O)NCCCn2ccnc2)c1`, the AC50 was 1 µM (active).
In the case of `COc1ccc(CNc2ccnc(-c3ccccc3OC)n2)c(OC)c1`, the AC50 was 6.31 µM (active).
With `CC1CCCN(CCCNC(=O)C2CC(=O)N(c3ccc(F)c(Cl)c3)C2)C1` (stereo not given) the “activity, negative = inhibition” value was -29%.
With `C#CCCCO/N=C1/C[C@@H](O)[C@@H](O)[C@@H]2[C@@H]3C(=O)N(CC)C(=O)[C@H]3CC[C@@H]12` the “activity, negative = inhibition” value was -23.5% [at 11.4 µM].
`Cc1cc(C)c2c(SCc3ccc(Cl)cc3Cl)nc(N)nc2n1` gave an activity, negative = inhibition of 19.4% [at 11.4 µM].
In the case of `Cc1ccccc1/C=C1\OC(=O)c2ccccc21`, the “activity, negative = inhibition” value was -28.4%.
`Cc1nc2ccccc2n1CC(=O)N/N=C\c1ccccn1` was tested, and the “activity, negative = inhibition” value was -14.7%.
`O=c1c2c(-c3cccs3)csc2[nH]c(=S)n1-c1ccccc1` was tested, and the AC50 was 14.1 µM (active).
For `COc1ccc(CC(=O)NCCN2CCCC2)cc1`, the “activity, negative = inhibition” value was 0.907%.
In the case of `CCOc1c(Cl)cc(C(=O)Nc2ccccc2-c2ccccc2)cc1Cl`, the AC50 was 14.1 µM (active).
With `COCCCNC(=O)c1c(NC(=O)c2cccs2)sc2c1CCCC2` the AC50 was 15.8 µM (active).
In the case of `CCOc1ccc(NC(=O)CSc2nc(C)c3c(c2C#N)CCCC3)cc1`, the AC50 was 12.6 µM (active).
In the case of `CCOC(=O)c1c(NC(=O)c2c(Br)cnn2C)c(C#N)nn1-c1ccccc1`, the “activity, negative = inhibition” value was 15.3%.
For `COc1ccccc1CCn1c(=O)c(-c2ccc(Cl)cc2)nc2cncnc21`, the AC50 was 3.98 µM (active).
`COc1ccc(NC(=S)Nc2ccccc2)cc1` gave an activity, negative = inhibition of -19.5% [at 11.4 µM].
For `C=C1CCO[C@@]2([C@H](O)[C@@](C)(O)CO)NC(=O)[C@]1(O)NC2=O`, the activity, negative = inhibition was -2.69% [at 11.4 µM].
In the case of `CCOC(=O)c1c(NC(=O)c2ccc(N3CCOCC3)c([N+](=O)[O-])c2)sc(C)c1C`, the “activity, negative = inhibition” value was -1.99%.
In the case of `CCOc1ccc(C(=O)O)cc1OC`, the “activity, negative = inhibition” value was -28.9%.
For `Cc1ccc(NC(=O)/C(=C\c2cccnc2)NC(=O)c2ccco2)cc1`, the “activity, negative = inhibition” value was 15.8%.
With `C=CCn1c(SCC(=O)Nc2c(C)n(C)n(-c3ccccc3)c2=O)nc2sc(C)c(-c3ccccc3)c2c1=O` the AC50 was 2.51 µM (active).
For `CCOc1ccc(C(C)=O)cc1N1C(=O)C2C(C1=O)C1C=CC2C12CC2` (stereo not given), the “activity, negative = inhibition” value was -8.58%.
In the case of `COc1ccccc1CN1CCCC2(CCN(C(C)=O)CC2)C1`, the “activity, negative = inhibition” value was -19%.
With `O=C(N/N=C/c1c(Nc2cccc(C(F)(F)F)c2)nc2ccccn2c1=O)c1ccccc1` the “activity, negative = inhibition” value was -5.45%.
With `CC(C/C=N/NC(=O)COc1cc(Cl)ccc1Cl)c1ccccc1` (stereo not given) the AC50 was 14.1 µM (active).
`CCOC(=O)COc1cc(OCC(=O)OCC)c2c(=O)cc(-c3ccccc3)oc2c1` was tested, and the AC50 was 20 µM (active).
In the case of `O=C(Nc1cnn(Cc2ccc(Cl)cc2Cl)c1)c1cc(-c2cccs2)on1`, the AC50 was 10 µM (active).
With `COc1ccccc1CC(=N)N1C[C@@H]2C(=O)CCC(c3ccccc3)(c3ccccc3)[C@@H]2C1` the AC50 was 3.16 µM (active).
`COC(=O)C1=C(C)NC2=C(C(=O)CCC2)C1c1cn(Cc2ccc(Cl)cc2Cl)nc1-c1ccccc1` (stereo not given) was tested, and the AC50 was 2.51 µM (active).
For `COC(=O)c1cc(NC(=O)/C=C/c2ccc3c(c2)OCO3)cc(C(=O)OC)c1`, the AC50 was 0.794 µM (active).
`CC(=O)OC[C@H]1O[C@@H](O/N=C(\C)CCC(=O)OC[C@@H]2O[C@H](C#Cc3ccccc3)C=C[C@@H]2Oc2ccc(C)cc2)[C@H](OC(C)=O)[C@@H](OC(C)=O)[C@H]1OC(C)=O` was tested, and the AC50 was 3.16 µM (active).
For `O=C(N/N=C/c1cccc(C(F)(F)F)c1)C1CCN(c2ncc(C(F)(F)F)cc2Cl)CC1`, the “activity, negative = inhibition” value was -7.12%.
For `COc1cccc(CNc2ccc3nc(-c4ccc(N)cc4)c(OC)n3n2)c1`, the AC50 was 5.01 µM (active).
For `c1ccc([C@H](CCN2CCCC2)c2ccccn2)cc1`, the activity, negative = inhibition was -2.32% [at 11.4 µM].
In the case of `CCOc1ccc(N(C(=O)/C=C/C(=O)Nc2cc(C)on2)C(C(=O)NC2CCCC2)c2ccccc2C)cc1` (stereo not given), the AC50 was 0.891 µM (active).
In the case of `c1ccc(-c2nc(-c3cccs3)[nH]c2-c2ccccc2)cc1`, the AC50 was 11.2 µM (active).
`CC(C)NC(=O)N1CC2(CCN(C(=O)c3cc(C(F)(F)F)cc(C(F)(F)F)c3)CC2)C1` was tested, and the “activity, negative = inhibition” value was -10.5%.
`O=C(/C=C/c1ccc2c(c1)OCO2)NCCSCc1cccc(Cl)c1` gave an activity, negative = inhibition of 18.2% [at 2.29 µM].
For `COc1ccc(Br)cc1C(=O)Nc1ccc(Cc2ccncc2)cc1`, the AC50 was 0.708 µM (active).
In the case of `O=C(c1sc2ccccc2c1Cl)N1CCN(c2ccc(F)cc2)CC1`, the AC50 was 14.1 µM (active).
With `O=S(=O)(c1ccccc1)N1CCC2(CCN(Cc3ccccc3)CC2)CC1` the “activity, negative = inhibition” value was -5.59%.
`Cc1cc(=O)[nH]c2c1c(C)nn2C1CCOC(C)(C)C1` (stereo not given) was tested, and the “activity, negative = inhibition” value was 10.5%.
For `CC(C)(C)c1nnc(NC(=O)NS(=O)(=O)c2ccccc2)s1`, the “activity, negative = inhibition” value was 17.6%.
For `COC(=O)c1cc(C#N)c(NCc2ccc(Cl)cc2Cl)nc1C`, the “activity, negative = inhibition” value was -2.03%.
`COc1ccc(CNC(=O)c2csc(Cc3ccc(Cl)cc3)n2)cc1` was tested, and the AC50 was 3.55 µM (active).
With `O=C(c1ccc(Br)cc1)c1cc([N+](=O)[O-])ccc1N1CCCCC1` the AC50 was 3.55 µM (active).
